Screens as filed in PubChem BioAssay.
Shown are actives, neighbours in structure and some others; about 1.3% of the full set was active somewhere.
VLA-4 inh = inhibition in a human VLA-4 binding assay. VLA-4 expressing cells, ligand binding flow cytometry. hit rate 0.2% among 330,000. P13612. inhibition, % (about 7 µM as worked out from the volumes in the protocol); in the data active = inhibition above about 50%
A1 inh = inhibitors of the anti-apoptotic protein A1, read as caspase activation; MEF A1-2A-BIM cells, Caspase-Glo 3/7 luminescence, 3 h; percent of clofoctol response, vehicle zero; caspase activation, % (test concentration not listed); hit rate 0.066% among 330,000; AID 2462;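 active = over half of replicate activation scores above 10%, or exactly half above 10 with the replicate mean above 10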
B2AR ag = human beta-2 adrenergic receptor agonism by FAP; P07550; Am2.2-beta2AR cells, FAP receptor internalization, flow cytometry; response, % (no concentration beside the values); hit rate 0.43% among 340,000; AID 504454;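 active = response above a set limit, near 3 SD of response in nonfluorescent compounds, cut at about 42% in these data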
Target sequence (P07550 whole entry, looked up): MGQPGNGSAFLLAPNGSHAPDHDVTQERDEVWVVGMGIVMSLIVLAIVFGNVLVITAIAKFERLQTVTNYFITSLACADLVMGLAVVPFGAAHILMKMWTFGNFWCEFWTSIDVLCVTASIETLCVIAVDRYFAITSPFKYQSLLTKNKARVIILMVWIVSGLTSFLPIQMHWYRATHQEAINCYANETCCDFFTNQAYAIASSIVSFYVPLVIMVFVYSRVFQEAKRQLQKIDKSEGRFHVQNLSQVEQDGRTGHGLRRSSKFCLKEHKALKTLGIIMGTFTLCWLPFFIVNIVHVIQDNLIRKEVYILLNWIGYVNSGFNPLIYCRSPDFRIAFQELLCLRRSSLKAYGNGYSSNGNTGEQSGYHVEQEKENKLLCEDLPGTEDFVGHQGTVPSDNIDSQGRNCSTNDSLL
GRK2 aptamer HTS = blocks RNA aptamer binding to human GRK2; P25098; bead flow cytometry, FAM-aptamer displacement from GRK2; inhibition of aptamer binding, % at 10 µM; hit rate 0.59% among 330,000; AID 488847;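 active = inhibition of aptamer binding above 40%, roughly 3 SD of noise, on plates passing a quality check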;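 note: median bead fluorescence of bound FAM aptamer so fluorescent compounds give negative values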
NTR1 ag = activates human neurotensin receptor 1 | AID 493036 | hit rate 0.17% among 330,000 | activation, % at 20 µM | NTR1-U2OS beta-arrestin-GFP spot imaging, agonist mode;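 active = activation at or above 40% of the spot to cytoplasm intensity ratio, with at least 20 cells analyzed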;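 note: 0% = DMSO without peptide and 100% = 100 nM NTR1 peptide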
Active calls of the source: *; · = no result shown.

SMILES | VLA-4 inh | A1 inh | B2AR ag | GRK2 aptamer HTS | NTR1 ag
O=C(O)c1ccc(C(=O)O)c(C(=O)c2ccc(NC(=O)c3ccccc3)cc2)c1 | 4 | 0 | -1 | 0 | 0
Cn1nc(C(=O)Nc2nc3ccccc3[nH]2)c2ccccc2c1=O | 13 | -1 | 56* | 2 | -2
COc1ccc(CC(=O)Nc2cccc(-c3nnc(-c4ccccc4)o3)c2)cc1OC | · | · | 34 | · | ·
O=C(/C=C/c1ccccc1)CCN1CCCCC1 | · | · | 44* | · | ·
O=C(/C=C/c1ccco1)Nc1cc(Cl)ccc1C(=O)O | 2 | -5 | -3 | 5 | 2
Cc1cc(Cl)n2c(nc3cc(F)c(F)cc32)c1C#N | · | · | 113* | · | ·
CC12CC3OC3CC1CCC1C2CCC2(C)C1CCC21OCCO1 (stereo unspecified) | · | · | 76* | · | ·
COc1cc2nc(SCc3ccc(C(F)(F)F)cc3)n(Cc3cccs3)c(=N)c2cc1OC | 2 | 1 | 1 | 0 | 5
O=C(N/N=C1\CCCc2c1[nH]c1ccc(Cl)cc21)c1ccncc1 | 13 | 1 | 45* | 3 | 4
COc1cc(OC)cc(C2=NCCN2)c1 | 3 | 0 | -1 | 1 | 0
CC(C)(C)c1cc(C(=O)N/N=C/c2ccccc2O)n(-c2ccccc2)n1 | 20 | -2 | 9 | 99* | 2
COc1ccc(CN(C2CC2)S(=O)(=O)c2ccccc2Br)cc1 | · | · | -1 | 0 | 1
Nc1ccc(O)c(C(=O)O)c1 | 51* | 0 | · | 1 | ·
Cc1ccccc1/C=C/C(=O)c1ccc([N+](=O)[O-])o1 | 12 | 11* | · | 1 | -4
CCCCCCCCNCCS(=O)(=O)NC1CCCCC1 | · | · | -2 | · | ·
COc1ccc(-n2nc(C(=O)NCC(=O)N3CCC(C)CC3)c3ccccc3c2=O)cc1Cl | -19 | 1 | -13 | 1 | 3
C=CCOc1ccc(C(=O)/C=C2/C(=O)Nc3ccccc32)cc1 | 39 | 1 | -1 | 12 | 2
O=C(O)c1[nH]c2ccccc2c1C(c1ccccc1)c1c(C(=O)O)[nH]c2ccccc12 | -8 | -1 | 4 | 51* | -1
CCC1CCCCN1S(=O)(=O)c1ccc(NC(=O)c2nc(S(C)(=O)=O)ncc2Cl)cc1 (stereo unspecified) | 46 | 11* | 32 | 0 | 0
Cc1cccc(/C=C/C(=O)c2ccc([N+](=O)[O-])o2)c1 | 10 | 3 | 87* | 1 | 1
CC(C)(C=O)C1=CC(=O)c2ccccc2C1=O | 14 | -1 | 66* | 0 | ·
COc1ccc(CC(=O)NC(C)c2nnc(SCC(=O)c3ccc(OC)cc3)n2C)cc1 (stereo unspecified) | -3 | 0 | -5 | 3 | 1
CN1C(=O)[C@@H]2[C@H](C1=O)[C@@H]1C(=O)Nc3ccccc3C(=O)N1[C@@H]2c1cccc(Br)c1 | 10 | 0 | -2 | 0 | -1
CCC(=O)NNc1ncnc2ccccc12 | 10 | 1 | 0 | 0 | -1
COc1ccccc1N1C(=O)CC(N2CCN(c3ccc(Cl)cc3)CC2)C1=O (stereo unspecified) | 7 | -1 | -11 | 2 | -1
SMILES | VLA-4 inh | A1 inh | B2AR ag | GRK2 aptamer HTS | NTR1 ag
O=C1c2c(O)cccc2C(C2OC(CO)[C@@H](O)[C@H](O)[C@H]2O)c2cc(CO)cc(O)c21 (stereo partly specified) | -3 | 0 | -12 | 2 | 1
CC(Sc1ccc(Cl)cc1)C(=O)NCC(c1ccco1)N1CCCCC1 (stereo unspecified) | 0 | 1 | 2 | 0 | -1
COc1ccc(C2CC(=O)Oc3cc(O)cc(O)c32)cc1 (stereo unspecified) | 15 | 0 | 4 | 0 | -2
c1ccc2scnc2c1 | · | · | 13 | · | ·
O=C(Nc1ccc(Br)cc1)c1cccc(OC(=S)N2CCOCC2)c1 | 8 | -1 | 77* | 0 | 6
O=C(/C=C/c1cn(-c2ccccc2)nc1-c1cccnc1)c1ccco1 | 10 | 1 | 81* | 2 | 6
O=C(/C=C/c1cccc([N+](=O)[O-])c1)c1ccco1 | 22 | -1 | 7 | 0 | 17
O=C(c1ccc2ccccc2n1)N1CCN(c2ccccc2)CC1 | 13 | 0 | -3 | 1 | 1
COc1cccc(/C=C/C(=O)c2cccc([N+](=O)[O-])c2)c1 | 19 | 0 | 94* | 2 | 18
